The target in one assay is PEX11G. Briefly: pooled miR-30 sensor sort-seq; sequence = guide strand. The conditions noted are these: shRNA.
Consider TAGACAAACATGGCCAGGTCAT, for which the sensor-assay potency score (higher = more potent) is -0.9. Same read-out and setting: the same measure for AACCAGAACTCCACCAACCAGC: -1.17.

CAGAACTCCACCAACCAGCTGG registered a sensor-assay potency score (higher = more potent) of -1.04. TTGCTTAGTGTAGACAAACATG yielded a sensor-assay potency score (higher = more potent) of -1.38.

The target in a further assay is PFKFB4. The description is as above. The conditions noted are these: shRNA.
TTTCCTTTCACATTGTAGGGTT gave a sensor-assay potency score (higher = more potent) of 0.667. For TTTCACACTTCACAAAGCCAAC, the sensor-assay potency score (higher = more potent) was -1.28. Take TAGGTCTTGACCACGTCCCGGC: the sensor-assay potency score (higher = more potent) is -0.311.

TCAAGTGACTCTTAGCAGCAGG registered a sensor-assay potency score (higher = more potent) of -0.462. With TTTGTAGGTCTTGACCACGTCC, the sensor-assay potency score (higher = more potent) was -0.178.

TTAAAGATGGTCGCTCTCCGTT showed a sensor-assay potency score (higher = more potent) of -0.54. Same read-out and setting: next, TTGATATAGGACAGGTCCCTAT: -1.32; TTTTGGTCACTGATGAACTGGG: -0.438; TATCGAGTCAGCTTCTTGGAGA: -0.636.

The sequence TAGACTCTTGGCAAACTCCCTG showed a sensor-assay potency score (higher = more potent) of 0.333.

Take TTCACTGTGAGAGCAGGCCTGA: the sensor-assay potency score (higher = more potent) is -0.707. For the sequence TCATCTAGCGACTCGTAGGAGT, the sensor-assay potency score (higher = more potent) is -0.615.

A further assay has as its target PGBD3. The description is as above. The following applies: shRNA.
In turn, TTTTCTTTAAAGCTACATCTGA came in with a sensor-assay potency score (higher = more potent) of -0.486.

For TTGTGTTCTTATGACATTCAGC, the sensor-assay potency score (higher = more potent) is -0.605. TACGCTTCTGAGGTCTTCCTTT returned a sensor-assay potency score (higher = more potent) of -0.455.

TAAAGCTACATCTGATTCCAGT showed a sensor-assay potency score (higher = more potent) of -0.329. Same read-out and setting: the same measure for TTCATCAGGAGAGTCATCTTTA: 0.38; for AACTTTGTCAATGTGATCCTTT: 0.355; for TAAACGTAGATGGAACTTCATC: -1.36. In the case of TGCATTGTCAGCAACATGCAAA, the sensor-assay potency score (higher = more potent) is -1.12. Sequence TTTCTTTAAAGCTACATCTGAT came in with a sensor-assay potency score (higher = more potent) of -0.534. TTCATTTGGAACAAATTTCATG showed a sensor-assay potency score (higher = more potent) of -0.714. Take TTTGGTGGTGCTGTAACTCTAC: the sensor-assay potency score (higher = more potent) amounted to 0.653. The same measure, in the same setting: the same measure for TTTGGAACAAATTTCATGCATC: -0.293.

The next assay has as its target PGD. The description is as above. The following applies: shRNA.
The sequence TTGAGGTCTCGGCACCGTCTTG showed a sensor-assay potency score (higher = more potent) of -1.68.

For TTGAGCGTAAGAGATGATCTTG, the sensor-assay potency score (higher = more potent) is 0.0723. With TTGGTGTGGATAAACTGCCCTG, the sensor-assay potency score (higher = more potent) is -0.35. For TAGGAATACACTTCTAATGATG, the sensor-assay potency score (higher = more potent) was -1.08. With TCAACTTTGGAGACAGTCCTAT, the sensor-assay potency score (higher = more potent) is -0.343. The sequence TTCAGAGATGATAAGCACCGAG had a sensor-assay potency score (higher = more potent) of -0.0452. Same read-out and setting: the same measure for TTTCCTAGGAATACACTTCTAA: 0.166; for TAGGAGGTTCTGAAGTTCCGGG: -0.239; for TGACTTAAAGAAGTCGTCCAGT: -0.436. TTTCTTATCACCATCAAACTGG: the sensor-assay potency score (higher = more potent) is -0.51.

These data come from the OligoGym collection.
Note: reference of the scale not given here.
